Assay results reported in the antibiotic and cytotoxicity screens of Wong et al. (2023).
Hit rate of the full screen: of about 39,000 compounds, about 3,300 (8.5%) were called active. The sample as a whole holds a higher share of actives than the screen did.

tested on: HepG2; experiment: cytotoxicity call (relative viability < 0.9); conditions: 10 µM

Structure (SMILES) | cytotoxicity call
CC(C)n1c(C=CC(O)CC(O)CC(=O)[O-])c(-c2ccc(F)cc2)c2ccccc21.[Na+] (configuration not stated) | active
C[C@H]1CCCCO[C@H](CN(C)Cc2ccc(C(F)(F)F)cc2)[C@@H](C)CN([C@@H](C)CO)C(=O)c2cc(NC(=O)Nc3ccc(C(F)(F)F)cc3)ccc2O1 | active
COc1ccc(NC(=O)N(C)C[C@H]2OCc3cnnn3CCCC(=O)N([C@H](C)CO)C[C@H]2C)c(OC)c1 | inactive
Cc1ccc(S(=O)(=O)N(C)C[C@@H]2OCCCC[C@H](C)Oc3ccc(NS(=O)(=O)c4ccc(F)cc4)cc3C(=O)N([C@H](C)CO)C[C@@H]2C)cc1 | active
C[C@@H]1CN([C@@H](C)CO)C(=O)c2cc(NC(=O)CCC(F)(F)F)ccc2O[C@@H](C)CCCCO[C@H]1CN(C)C(=O)Nc1cccc2ccccc12 | inactive
C[C@H](CO)N1C[C@H](C)[C@H](CN(C)S(=O)(=O)c2ccccc2)Oc2c(NS(=O)(=O)c3cccs3)cccc2C1=O | inactive
CCCNC(=O)c1cc2c(c(-c3cccc(-c4cccc(F)c4)c3)n1)[C@@H](CCO)N([S@](=O)C(C)(C)C)C2 | inactive
Clc1ccc(CCC(Cn2ccnc2)Sc2c(Cl)cccc2Cl)cc1 (configuration not stated) | inactive
C[C@@H]1CCCCO[C@@H](CN(C)C(=O)Nc2ccccc2)[C@@H](C)CN([C@@H](C)CO)C(=O)c2cc(NC(=O)Nc3ccc(C(F)(F)F)cc3)ccc2O1 | active
O=C(O)c1ccc2ccccc2c1 | inactive
O=C(C[C@@H]1CC[C@H]2[C@@H](COC[C@@H](O)CN2S(=O)(=O)c2ccccc2Cl)O1)NCc1ccccc1Cl | inactive
COCCNC(=O)C[C@H]1C[C@@H]2c3cc(NC(=O)Nc4ccc(C(F)(F)F)cc4)ccc3O[C@@H]2[C@H](CO)O1 | inactive
CNc1ncnc2c1ncn2[C@@H]1O[C@H](CO)[C@@H](O)[C@H]1O | inactive
C[C@@H]1CCCCO[C@@H](CN(C)C(=O)Nc2ccccc2)[C@H](C)CN([C@H](C)CO)C(=O)c2cc(NS(=O)(=O)c3ccccc3)ccc2O1 | inactive
C[C@@H]1CCCCO[C@@H](CN(C)S(=O)(=O)c2cn(C)cn2)[C@H](C)CN([C@H](C)CO)C(=O)c2cc(NS(C)(=O)=O)ccc2O1 | inactive
CCC(=O)N[C@H]1CC[C@@H](CC(=O)OC)O[C@H]1CO | inactive
O=C(C[C@@H]1CC[C@H]2[C@@H](COC[C@@H](O)CN2C(=O)c2ccccc2F)O1)N1CCN(c2ccccc2)CC1 | inactive
COc1ccc(S(=O)(=O)Nc2ccc3c(c2)CC(=O)N([C@@H](C)CO)C[C@@H](C)[C@@H](CN(C)Cc2ccc(-c4ccccc4)cc2)O3)cc1 | inactive
CCCNC(=O)C[C@@H]1CC[C@@H]2[C@@H](COc3ccc(NC(=O)c4ccc5c(c4)OCO5)cc3C(=O)N2C)O1 | inactive
C[C@H]1CN([C@@H](C)CO)C(=O)Cc2cc(NS(=O)(=O)c3ccc(Cl)cc3)ccc2O[C@@H]1CN(C)Cc1ccc(Cl)c(Cl)c1 | inactive
C[C@H](CO)N1C[C@H](C)[C@H](CN(C)C(=O)CN2CCOCC2)Oc2ncc(C3=CCCCC3)cc2C1=O | inactive
O=C(C[C@@H]1C[C@H]2c3cc(NS(=O)(=O)c4ccc(F)cc4)ccc3O[C@H]2[C@H](CO)O1)NC1CCCC1 | inactive
C[C@@H]1CN([C@H](C)CO)C(=O)c2cc(NC(=O)NC3CCCCC3)ccc2O[C@@H](C)CCCCO[C@H]1CN(C)C(=O)Nc1ccc(F)cc1 | inactive
